37 molecules from PubChem BioAssay (NCATS) can be followed below.

Values joined by “and” are separate entries in the source; they are usually repeats but may differ in a detail not shown here. Equal entries are not always repeated. Inconclusive results are not listed. Active and inactive are the calls of the source. Calls follow the shape of the dose curve; as a rule, active = well fitted activation curve with a large enough effect; inconclusive = small, poorly fitted or top-dose-only effect; inactive = no such curve, though single readings can be large or run the other way.
Potency is read from the fitted curve at half-maximal effect.

Sequence of Cellular tumor antigen p53 (Homo sapiens) (P04637 whole entry, looked up): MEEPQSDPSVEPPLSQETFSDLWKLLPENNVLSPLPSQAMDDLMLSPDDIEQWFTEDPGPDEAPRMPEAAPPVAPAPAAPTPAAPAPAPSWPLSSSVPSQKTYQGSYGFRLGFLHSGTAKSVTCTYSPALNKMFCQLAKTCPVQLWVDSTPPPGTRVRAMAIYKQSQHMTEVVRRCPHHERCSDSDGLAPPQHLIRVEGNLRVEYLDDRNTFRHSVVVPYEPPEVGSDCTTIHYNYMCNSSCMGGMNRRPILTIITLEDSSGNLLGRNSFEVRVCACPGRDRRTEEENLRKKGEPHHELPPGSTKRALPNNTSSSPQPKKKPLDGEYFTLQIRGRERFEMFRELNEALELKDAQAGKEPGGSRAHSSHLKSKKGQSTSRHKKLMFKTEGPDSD

This test has as its target Cellular tumor antigen p53 (Homo sapiens) (UniProt P04637). The test is described as follows: Primary qHTS for small molecule compounds that upregulate eGFP-tagged delta133p53alpha (in N-terminal) cells. (AID 2060322). Also: nearly all actives have a fitted effect of over 75% in size.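 As to activation: series mostly up to about 56 µM; 0% = DMSO vehicle and 100% = reference activator.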 The conditions noted are these: NCI-H358 eGFP-delta133p53alpha fluorescence, 24 h; activation: hits give high values. Summed up: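 NCI-H358 cells pre-induced 24 h with 10 ng/ml doxycycline to express N-terminal eGFP-delta133p53alpha, then dosed 24 h at 37C without doxycycline; fixed, Hoechst-stained, GFP intensity by laser scanning cytometry, normalized to DMSO (0%) and 57.5 uM 5-azacytidine (100%).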
(In general: Quantitative high-throughput screening tests each substance at several concentrations.)
For the molecule `O=C(O)COc1nn(Cc2ccccc2)c2ccccc12`, the activation was 28.8% (inactive). On to `CCCCCCOc1ccccc1C(N)=O`, for which the activation is 8.47% (inactive). As for `C1N2CN3CN1CN(C2)C3`, the Potency is 27.6 µM (active). As for `CCCNC(C)C(=O)Nc1c(C)csc1C(=O)OC` (configuration not stated), the activation is -37.9% (inactive). Take `CCC(CC)(CC(=O)Nc1cccc(/C=C/c2nc(C3CCC3)cs2)c1)C(=O)O`: the activation is 24.3% (inactive). Same read-out and setting: next, `O=C(O)COC(=O)Cc1ccccc1Nc1c(Cl)cccc1Cl`: 5.08% (inactive).

Take `CC(=O)N[C@@H]1[C@H](O[C@@H]2c3ccc(c(Cl)c3)Oc3cc4cc(c3O[C@H]3O[C@H](CO)[C@@H](O)[C@H](O)[C@H]3NC(=O)CCCCCCCC(C)C)Oc3ccc(cc3Cl)C[C@H]3NC(=O)[C@H](N)c5ccc(O)c(c5)Oc5cc(O)cc(c5)[C@H](NC3=O)C(=O)N[C@H]4C(=O)N[C@H]3C(=O)N[C@@H]2C(=O)N[C@@H](C(=O)O)c2cc(O)cc(O[C@H]4O[C@H](CO)[C@@H](O)[C@H](O)[C@H]4O)c2-c2cc3ccc2O)O[C@H](CO)[C@@H](O)[C@@H]1O`: the activation was 25.3% (inactive). Consider `c1ccc(CNCCNCc2ccccc2)cc1`, for which the activation is 2.51% (inactive). As for `O=C(O)CC(O)C(=O)O` (configuration not stated), the activation was -26.6% (inactive). With `COc1ccc2cc(C=O)ccc2c1`, the activation was -1.69% (inactive). `Cc1cc(CC(=O)O)c(C)n1-c1ccc(Cl)cc1`: the activation was 5.86% (inactive).

Take `COc1cc(CNC(=O)CCCCC=CC(C)C)ccc1O`: the activation is -14.9% (inactive). With `C[N+]1(C)CCC(=C(c2ccccc2)c2ccccc2)CC1`, the activation was 28.8% (inactive). On to `O=C1OC(OC(=O)c2cccnc2Nc2cccc(C(F)(F)F)c2)c2ccccc21` (configuration not stated), for which the activation is -25.4% (inactive). As to `C1=CC2C3C=CC(C3)C2C1` (configuration not stated), the activation was 16.4% (inactive). `CN1C[C@H]2c3ccccc3Oc3ccc(Cl)cc3[C@@H]2C1`: the activation was -34.8% (inactive) and -0.565% (inactive). With `CCOC(=O)C1=C(C)NC(C)=C(C(=O)OCC)C1c1ccccc1/C=C/C(=O)OC(C)(C)C`, the activation was 17.5% (inactive). Take `COc1ccc([C@@H]2CC(=O)c3c(O)cc(O[C@@H]4O[C@H](CO[C@@H]5O[C@@H](C)[C@H](O)[C@@H](O)[C@@H]5O)[C@@H](O)[C@H](O)[C@@H]4O)cc3O2)cc1O`: the activation was 4.43% (inactive) and 6.54% (inactive). Turning to `Cc1cc(O)c(C(C)C)cc1Cl`, the activation was -0.565% (inactive).

Take `COc1cc2nc(N3CCCCC3)nc(NC3CCN(C)CC3)c2cc1OC`: the Potency was 38.5 µM (active). Turning to `CC=C(C(=CC)c1ccc(O)cc1)c1ccc(O)cc1`, the activation is -4.09% (inactive). In the case of `CC(C)OC(=O)CCCC=CC[C@@H]1[C@H](C=C[C@@H](O)COc2cccc(C(F)(F)F)c2)[C@H](O)C[C@@H]1O`, the activation was -7.59% (inactive). The same measure, in the same setting: next, `CN(C)CCOC1=Cc2ccccc2Sc2ccc(Cl)cc21`: 2.51% (inactive). As for `CC(C)(C)C(=O)OCOC(=O)[C@@H]1N2C(=O)[C@@H](NC(=O)[C@H](N)c3ccccc3)[C@H]2SC1(C)C`, the activation was 7.53% (inactive). Consider `NC[C@H]1O[C@H](O[C@H]2[C@@H](O)[C@@H](O[C@H]3O[C@H](CO)[C@@H](O)[C@H](N)[C@@H]3O)[C@H](N)C[C@@H]2N)[C@H](N)C[C@H]1O`, for which the activation was 25.5% (inactive).

For the molecule `CC[N+](C)(CC)CCOC(=O)C(O)(c1ccccc1)C1CCCCC1` (configuration not stated), the activation was -16.7% (inactive). With `N[C@@H](Cc1cc(I)c(Oc2ccc(O)c(I)c2)c(I)c1)C(=O)O`, the activation was -7.64% (inactive).

Consider `Cc1ccc(C(=O)C(=O)O)cc1C`, for which the activation was -13% (inactive). Turning to `CN1CCN(C2=Nc3cc(F)ccc3Cc3ccccc32)CC1`, the activation is -11.9% (inactive).

In the case of `Cc1ccsc1/C=C/C1=NCCCN1C`, the activation is -2.51% (inactive).

Turning to `CN1[C@@H]2CC(OC(=O)[C@H](CO)c3ccccc3)C[C@H]1[C@@H]1O[C@@H]12` (some centres not stated), the activation was -10.7% (inactive). `CC(=O)NCCCCCC(=O)O`: the activation was 0.837% (inactive). As for `c1ccc2c(c1)CCc1ccccc1N2`, the activation is 10.7% (inactive). Take `CSc1ccc(/C=C2/C(C)=C(CC(=O)O)c3cc(F)ccc32)cc1`: the activation is -8.47% (inactive). In the case of `CCn1cc(C(=O)O)c(=O)c2cnc(N3CCNCC3)nc21`, the activation was 0.837% (inactive). Consider `O=C(COCCOCCOCC(=O)Nc1c(I)cc(I)c(C(=O)O)c1I)Nc1c(I)cc(I)c(C(=O)O)c1I`, for which the activation is 10% (inactive). For `CC1(C)O[C@@H]2C[C@H]3[C@@H]4CCC5=CC(=O)CC[C@]5(C)[C@@]4(F)[C@@H](O)C[C@]3(C)[C@]2(C(=O)CCl)O1`, the activation was -1.67% (inactive).
